From PubChem
An excerpt weighted towards active compounds, which were near 5.2% of everything screened.
Tau FP inhib = qHTS for Inhibitors of Tau Fibril Formation, Fluorescence Polarization; Microtubule-associated protein tau (Homo sapiens), P10636; K18 P301L tau heparin fibrillization, Alexa594 FP, 6 h; Potency, µM (doses to about 57.7 µM), inactives show at the highest dose activity, negative = inhibition, hits mostly inhibitors; 280,000 compounds, 0.39% hits; AID 1468, 2008; also: potency is read from the fitted curve at half-maximal effect; nearly all actives have a fitted effect of over 55% in size
Target sequence (P10636 561-689 P618L limits assumed): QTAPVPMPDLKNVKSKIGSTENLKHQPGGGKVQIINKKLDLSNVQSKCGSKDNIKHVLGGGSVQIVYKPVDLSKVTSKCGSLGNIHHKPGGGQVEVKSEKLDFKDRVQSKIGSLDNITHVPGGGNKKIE
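Quantitative HTS format: compounds meet 15 uM recombinant K18 P301L tau and Alexa 594-tau tracer in 100 mM sodium acetate pH 7; 20 uM heparin triggers fibrillization at 37 C over 6 hr; FP gives the signal.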
Sfp PPTase inh = qHTS Assay for Inhibitors of Bacillus subtilis Sfp phosphopantetheinyl transferase (PPTase) | 4'-phosphopantetheinyl transferase ffp (Bacillus subtilis), Q9F4F7 | Biochemical Sfp PPTase activity, qHTS | Potency, µM, for the others: largest response in the series, negative = inhibition, actives largely listed as inhibitors | 310,000 compounds, 3.5% hits | AID 1490, 2009;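 also: the enzyme is Sfp with the accession as filed and its product quenches rhodamine fluorescence; potency is read from the fitted curve at half-maximal effect; 0% = enzyme reaction without inhibitor and -100% = no enzyme wells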
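Buffer: 50 mM Hepes-Na pH 7.6, 10 mM MgCl2, 0.01% Nonidet P-40, 0.01% BSA. Enzyme 15 nM, pre-exposed to compound 15 min; substrates then added and fluorescence change tracked over 30 min.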
FBPA coupling cs = qHTS Assay for Inhibitors of Fructose-1,6-bisphosphate Aldolase from Giardia Lamblia: Coupling assay counterscreen. coupling enzyme system counterscreen, AmpLite Red fluorescence. activity change, negative = inhibition, % at 58.2 µM, hits read low. 290,000 compounds, 0.67% hits. AID 2472, 2010; in the data active = activity change below about -30%
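Counterscreen lacking aldolase: glyceraldehyde-3-phosphate coupling-enzyme reagent preincubated 10 min at RT with compound (at 57.5 uM final), then substrate/coupling system with AmpLite Red added; fluorescence read at 525/598 nm after 20 min RT.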
Tau fluor cs = Counterscreen qHTS for Inhibitors of Tau Fibril Formation, Fluorescence Polarization | 280,000 compounds, 0.93% hits | tau K18 P301L Alexa594 fluorescence, heparin fibrillization | Potency, µM (titrated, usually from 57.7 µM), for the others: top-dose activity change, negative = decrease; also: potency is read from the fitted curve at half-maximal effect; nearly all actives have a fitted effect of over 55% in size
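Human tau K18 P301L (15 uM unlabeled, 0.24 uM Alexa 594-labeled) in 100 mM sodium acetate pH 7 with 20 uM heparin, 6 hr at 37 C. ThT 30 uM added, 1 hr ambient; Alexa 594 FP and total fluorescence read at 555/632 nm.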
Tau fibril ThT = qHTS for Inhibitors of Tau Fibril Formation, Thioflavin T Binding; Microtubule-associated protein tau (Homo sapiens), P10636; recombinant tau K18 P301L, heparin-induced fibrillization, ThT fluorescence; Potency, µM (doses to about 57.4 µM), inactives show at the top dose activity, negative = inhibition, actives largely listed as inhibitors; 270,000 compounds, 2.1% hits; AID 1460, 2008; also: potency is read from the fitted curve at half-maximal effect; nearly all actives have a fitted effect of over 55% in size
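Using a mix of unlabeled (15 uM) and Alexa 594-labeled (0.24 uM) tau K18 P301L, heparin-triggered fibrillization over 6 hr at 37 C was scored by ThT fluorescence.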
Numbers without * were called inactive; ? = inconclusive; · = no result shown; [ ] = dose if it differs, or a comment. Unless noted, calls follow the shape of the dose curve; as a rule, active = well fitted curve in the direction sought with a large enough effect; inconclusive = small, poorly fitted or top-dose-only effect, or another doubt; inactive = no such curve, though single readings can be large; an effect the other way counts as inactive or inconclusive. Unless noted, % is scaled to controls: 0 for no effect and ±100 for the full control effect.

SMILES | Tau FP inhib | Sfp PPTase inh | FBPA coupling cs | Tau fluor cs | Tau fibril ThT
O=C(Nc1nnc(-c2ccco2)s1)c1ccccc1 | -2% | 45µM* | 1 | -6% | -10%
Cn1nnnc1SCCNCc1ccccc1OCc1ccc(Cl)cc1Cl | -10% | · | · | -23% | ?
Cc1ccccc1Nc1nc(CSc2nnnn2-c2ccccc2)cs1 | 7% | 45µM* | -6 | ? | ?
Clc1nc(Cl)nc(-c2cn(-c3ccccc3)c3ccccc23)n1 | -2% | 56µM* | 5 | -19% | -7%
S=c1[nH]nc(-c2cccc(Cl)c2)n1/N=C/c1ccco1 | -10% | 50µM* | -4 | ? | ·
CCOC(=O)COn1c(=O)c(-c2ccco2)[n+]([O-])c2ccccc21 | -7% | 25µM* | -22 | -24% | -10%
CCC(=O)N1CCc2cc(CNS(=O)(=O)c3ccccc3F)ccc21 | 3% | · | · | 6% | -1%
CCOC(=O)c1sc(N(Cc2ccccc2)C(=O)COC(=O)c2ccccc2O)nc1C | -7% | -17% | -2 | -21% | -13%
CCC1(CC)Cc2ccccc2C2=C(C(=O)N3CCCCC3)C(=O)C(=O)N21 | 3% | -5% | -34* | 7% | 2%
O=C1/C(=C/c2ccncc2)SC(=S)N1N1CCOCC1 | ? | 56µM* | -8 | -13% | ?
COc1ccc2[nH]cc(CCNc3ncnc4ccc(-c5cccc(C#N)c5)cc34)c2c1 | · | -22% | -11 | · | ·
COCCn1c(NC(=S)NC(=O)C23CC4CC(CC(C4)C2)C3)cc(=O)[nH]c1=O | -5% | -8% | 1 | -10% | -16%
Cc1ccc(-c2cc(C(=O)Nc3cccc(S(=O)(=O)N(C)C)c3)c3ccccc3n2)o1 | · | 50µM* | -1 | · | ·
Cc1ccc(S(=O)(=O)/N=C/c2c(O)ccc3ccccc23)cc1 | · | 1% | -32* | · | ·
COc1ccc(OC)c(NC(=O)c2c(NCc3ccc(C)o3)sc3c2CCC(C)C3)c1 (stereo not drawn) | -10% | · | · | ? | ?
COc1ccc(C(=O)NC(=S)Nc2nnn(C)n2)cc1 | 1% | 56µM* | -1 | -8% | -18%
CC1=NOC(=O)/C1=C\c1ccc(-c2ccc(Cl)c(C(=O)O)c2)o1 | -4% | 56µM* | 4 | -8% | ?
O=C(Nc1ccc(O)cc1)C1CC=CCC1 (stereo not drawn) | ? | -5% | -9 | 28µM*[quencher] | 25µM*
COc1ccccc1N(O)C1CC(=O)N(c2ccc(F)cc2)C1=O (stereo not drawn) | ? | ? | -14 | 16µM*[quencher] | 14µM*
CCOC(=O)c1c(C)nc(C)c(C(=O)OCC)c1-c1ccccc1 | ? | 45µM* | 1 | -28% | -9%
O=C(Cn1ncc2c3ccccc3n(Cc3cccc(Cl)c3)c2c1=O)Nc1ccc(F)cc1F | 4% | · | · | -9% | -6%
CCOC(=O)c1c(N)sc(C(O)(C(F)(F)F)C(F)(F)F)c1-c1ccc(F)cc1 | 9% | 14% | · | ? | -13%
COC(=O)c1c(N)n(-c2ccc(N3CCOCC3)cc2)c2nc3ccccc3nc12 | ? | -12% | -13 | ? | 10µM*
FC(F)(F)C(F)(F)C(F)(F)C(F)(F)C(F)(F)C(F)(F)C(F)(F)C(F)(F)Br | · | 21% | · | · | ·
O=S1(=O)C2CC3C=CC2(O3)C(O)C(Cc2ccccc2)N1Cc1cccc(C(F)(F)F)c1 (stereo not drawn) | · | 4% | -1 | · | ·
Cc1ccc2c(CC(=O)Nc3ccc(S(=O)(=O)N4CCCCC4)cc3)coc2c1C | ? | · | · | ? | 12%
Cc1c(Cl)cccc1NC(=O)CN1C(=O)COc2ccc(S(=O)(=O)Nc3ccccc3)cc21 | ? | · | · | -27% | 16%
Nc1sc(-c2ccccc2)cc1C(=O)N/N=C/c1ccc(Cl)cc1 | -4% | -13% | -1 | 14µM*[quencher] | 4µM*
O=C(Nc1ccc(Cl)c(Cl)c1)Nc1nnc(CSc2ccccc2)s1 | 3.5µM* | 7% | 1 | -29% | 8%
Nc1nc(-c2ccc(-n3nncc3-c3ccco3)cc2)cs1 | 9% | -3% | 1 | -31% | -23%
